Laboratory results from PubChem BioAssay.
Values joined by “and” are separate entries in the source; they are usually repeats but may differ in a detail not shown here. Equal values may be shown once. Active and inactive are the calls of the source.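 The calls were made as follows, unless noted: active = thallium flux through the channel raised or lowered by more than 3 SD from vehicle-only wells, actives on both sides; inactive = the rest.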

How the values were obtained:
[1] = stimulators of nuclear beta-catenin in C2C12, primary screen, imaging, WNT3A-conditioned medium, mouse C2C12, NPC library (AID 1117326; in the data active = nuclear beta-catenin stimulation mostly above about 4.2%, no sharp cut-off; inactive = mostly below about 10%); settings: stronger effect = higher value
[2] = stimulators of insulin release from INS-1E, primary screen, cell-based, 5 mM glucose, NPC library (AID 1117329;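 active = compound raises insulin release from rat beta cells at 5 mM glucose, no numeric limit stated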); settings: rat INS-1E insulin secretion, at 10 µM, stronger effect = higher value
[3] = growth inhibition of GSK3B-pretreated HCT116 cells – cell-based, CellTiter-Glo, 0.2 to 20 µM (AID 1117336;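 active = compounds lowering colon cancer cell viability after pretreatment blocking the GSK3B kinase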); settings: HCT116 viability after GSK3B inhibitor, at 20 µM, stronger effect = higher value
[4] = inhibition of endothelial tube formation, primary screen, imaging, VEGF stimulated, CD31 staining, tube area, NPC library (AID 1117340;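 active = compound that reduces growth-factor-driven endothelial tube area in a mixed cell culture, no cutoff stated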); settings: VEGF-stimulated ADSC/ECFC co-culture, at 10 µM, stronger effect = higher value
[5] = glucagon-like peptide 1 release enhancers, primary assay, NCI-H716 cell line, NPC library (AID 1117341;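 active = compound raises GLP1 secretion from the human gut endocrine cells, with no numeric limit stated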); settings: NCI-H716 cells, at 10 µM, stronger effect = higher value
[6] = HCT116 colon cancer cell growth inhibition, primary screen, CellTiter-Glo luminescence, NPC library (AID 1117342;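 active = compounds that lower survival of HCT116 colon cancer cells in the luminescence readout, no numeric limit stated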); settings: at 20 µM (top of the series)
[7] = CellTiter-Glo luminescent readout of SW480 viability loss, NPC library primary (AID 1117343;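 active = compounds that lower viability of the colon cancer cells in the luminescence readout, with no numeric limit stated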); settings: CellTiter-Glo luminescence; at 20 µM (top of the series)
[8] = decreased DLD-1 cellular survival, CellTiter-Glo luminescent readout, NPC compound collection, primary HTS (AID 1117346;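 active = compounds that lower survival of DLD-1 colon cancer cells in the luminescence readout, no cutoff given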); settings: DLD-1 viability, CellTiter-Glo luminescence; at 20 µM (top of the series)
[9] = target: 6-phosphogluconate dehydrogenase, decarboxylating (Homo sapiens) (UniProt P52209); test: 6PGD enzyme inhibitors, primary screen, biochemical, human, recombinant enzyme, NADPH absorbance (AID 1159550;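 active = at least 20% inhibition of 6-phosphogluconate dehydrogenase activity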); settings: recombinant 6PGD, NADPH absorbance 341 nm; at 10 µM; stronger effect = higher value
6-phosphogluconate dehydrogenase, decarboxylating (Homo sapiens), sequence (P52209 whole entry, looked up): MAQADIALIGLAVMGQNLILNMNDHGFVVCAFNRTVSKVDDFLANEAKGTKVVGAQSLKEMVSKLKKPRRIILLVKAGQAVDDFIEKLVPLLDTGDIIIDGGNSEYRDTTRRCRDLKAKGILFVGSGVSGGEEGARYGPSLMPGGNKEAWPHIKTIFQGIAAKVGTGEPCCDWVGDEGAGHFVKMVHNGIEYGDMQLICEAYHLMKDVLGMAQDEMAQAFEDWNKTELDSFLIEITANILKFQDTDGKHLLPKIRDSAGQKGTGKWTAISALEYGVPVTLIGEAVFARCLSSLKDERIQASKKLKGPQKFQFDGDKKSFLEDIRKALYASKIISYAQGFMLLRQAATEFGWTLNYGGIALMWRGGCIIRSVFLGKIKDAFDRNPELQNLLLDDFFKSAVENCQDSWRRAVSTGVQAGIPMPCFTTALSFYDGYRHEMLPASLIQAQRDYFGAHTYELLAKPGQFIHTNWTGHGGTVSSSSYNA

[10] = modulation of C. elegans fzo-1 (AID 1259413; call rule not given here;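 also: fzo-1 mutant C. elegans worms in liquid wells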); settings: C. elegans fzo-1 modulator screen, mean read-out; stronger effect = higher value
[11] = differential killing of epithelial or mesenchymal cells, primary screen, imaging, PC-3E GFP, TEM4-18 mCherry, co-culture (AID 1345086;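 active = compounds killing one labelled cell type while sparing the other, by normalised counts and ratio limits, not self-fluorescent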;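 as to all read-outs here: cells exposed to compound for 72 h before imaging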;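 as to red/green cell ratio (normalised): normalised mesenchymal count divided by normalised epithelial count so high means epithelial killing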); settings: imaging cell counts, at 1 µM; for red/green cell ratio (normalised): actives lie on both sides, counts scaled to control wells, 1 = unselective
[12] = survival rescue of mitochondrial mutant cells in low glucose, primary screen, MELAS cybrids, Rieske KO mouse fibroblasts, CellTiter-Glo (AID 1508586;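 active = mean z-score across replicates of 1.96 or higher in either the MELAS or the Rieske mutant cell line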;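 also: z relative to plate mean and SD of compound and empty wells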)
[13] = target: NAD(+) hydrolase SARM1 (Homo sapiens) (UniProt Q6SZW1); test: SARM1 TIR NADase inhibitors, cell lysate, NAD-Glo luminescence (AID 1508614;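 active = compound whose remaining NAD level is above about 45 nM, limit read from the data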;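 also: higher remaining NAD means stronger inhibition of SARM1 NADase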); settings: SAM-TIR HEK293T lysate NADase, at 1 µM, stronger effect = higher value
NAD(+) hydrolase SARM1 (Homo sapiens), sequence (Q6SZW1 whole entry, looked up, the tested form may be a part): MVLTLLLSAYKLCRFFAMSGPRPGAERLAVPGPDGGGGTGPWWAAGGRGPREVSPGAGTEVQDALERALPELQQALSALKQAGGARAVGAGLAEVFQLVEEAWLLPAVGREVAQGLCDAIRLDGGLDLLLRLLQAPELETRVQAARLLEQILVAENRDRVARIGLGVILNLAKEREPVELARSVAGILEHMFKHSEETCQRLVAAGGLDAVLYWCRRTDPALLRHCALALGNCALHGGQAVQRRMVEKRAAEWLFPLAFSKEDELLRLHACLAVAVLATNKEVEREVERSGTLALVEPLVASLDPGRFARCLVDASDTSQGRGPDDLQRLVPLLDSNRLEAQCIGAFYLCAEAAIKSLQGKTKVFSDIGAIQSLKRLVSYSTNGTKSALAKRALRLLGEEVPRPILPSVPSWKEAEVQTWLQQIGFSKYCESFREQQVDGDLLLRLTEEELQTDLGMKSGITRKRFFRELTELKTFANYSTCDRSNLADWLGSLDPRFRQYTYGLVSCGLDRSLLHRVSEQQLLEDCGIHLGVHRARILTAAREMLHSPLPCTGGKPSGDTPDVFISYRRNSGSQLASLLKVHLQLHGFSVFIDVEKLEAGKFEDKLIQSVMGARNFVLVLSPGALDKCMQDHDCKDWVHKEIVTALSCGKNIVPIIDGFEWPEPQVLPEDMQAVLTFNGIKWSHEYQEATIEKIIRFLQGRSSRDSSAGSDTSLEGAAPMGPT

[14] = target: Mitogen-activated protein kinase 7 (Homo sapiens) (UniProt Q13164); test: ERK5 transactivation activators in reporter cells, primary screen, cell-based, HTS (AID 1508626;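 active = luciferase signal above three times the same-plate solvent-only control wells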;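 also: luciferase driven by Gal4-ERK5 fusion binding five Gal4 sites before minimal TATA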); settings: HeLa Gal4-ERK5 transactivation, 18 h, at 5 µM, stronger effect = higher value
Mitogen-activated protein kinase 7 (Homo sapiens), sequence (Q13164 whole entry, looked up, the tested form may be a part): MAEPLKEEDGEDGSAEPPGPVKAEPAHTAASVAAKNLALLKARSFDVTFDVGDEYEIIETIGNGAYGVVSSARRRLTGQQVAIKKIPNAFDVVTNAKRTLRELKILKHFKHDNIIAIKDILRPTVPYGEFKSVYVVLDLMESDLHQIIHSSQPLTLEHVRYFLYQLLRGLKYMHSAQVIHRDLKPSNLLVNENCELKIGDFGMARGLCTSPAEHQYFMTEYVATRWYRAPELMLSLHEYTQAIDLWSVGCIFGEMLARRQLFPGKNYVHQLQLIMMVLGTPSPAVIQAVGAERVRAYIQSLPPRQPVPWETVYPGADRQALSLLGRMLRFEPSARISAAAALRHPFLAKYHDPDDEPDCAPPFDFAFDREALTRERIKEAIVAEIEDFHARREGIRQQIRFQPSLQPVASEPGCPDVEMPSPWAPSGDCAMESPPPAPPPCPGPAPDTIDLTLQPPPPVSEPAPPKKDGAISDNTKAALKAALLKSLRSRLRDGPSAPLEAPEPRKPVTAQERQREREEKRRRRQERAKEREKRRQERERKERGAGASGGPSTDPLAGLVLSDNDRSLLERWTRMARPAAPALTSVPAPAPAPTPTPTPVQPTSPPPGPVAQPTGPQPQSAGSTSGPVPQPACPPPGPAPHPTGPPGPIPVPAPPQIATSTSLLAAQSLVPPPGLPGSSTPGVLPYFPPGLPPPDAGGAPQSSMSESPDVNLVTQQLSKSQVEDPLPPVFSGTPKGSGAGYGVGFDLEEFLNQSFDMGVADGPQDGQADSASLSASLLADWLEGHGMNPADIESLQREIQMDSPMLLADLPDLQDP

[15] = system: F380Y; test: modulators of BK channel variants, profiling panel, selectivity assay, cell-based, U2OS BacMam, thallium flux, beta subunits (AID 1259406); settings: at 30 µM;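 also: initial slope of Thallos dye fluorescence rise after thallium is added; log ratio against the mean of 0.3% DMSO vehicle wells on the same plate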
[16] = system: F380Y/beta1; test: as above; settings: at 30 µM
[17] = system: F380Y/beta2Delta; test: as above; settings: at 30 µM
[18] = sensitizers of A549 cells to miR-34 induction, primary screen, imaging, A549 dox-inducible miR-34, nuclei and caspase counts (AID 1347080;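 active = compounds whose cell count with miR-34 switched on is under 0.7 times the count with it off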); settings: A549 miR-34 inducible, Hoechst nuclei count, 48 h
[19] = ICB984 medulloblastoma cell growth inhibition, synergistic combos for chromothripsis tumors, cisplatin or BGB combos (AID 1671451; call rule not given here;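 also: cells exposed for 96 hours before readout; 0% = vehicle DMSO and 100% = killing by high DMSO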); settings: ICB984 medulloblastoma cells, drug combinations, stronger effect = higher value
[20] = measured here: epithelial PC-3E GFP cell survival
[21] = measured here: mesenchymal TEM4-18 mCherry cell survival
[22] = MELAS cybrid survival, CellTiter-Glo 48 h, stronger effect = higher value
[23] = Rieske KO mouse fibroblast survival, CellTiter-Glo 72 h

Structure (SMILES): CC(C)Cc1ccc(C(C)C(=O)O)cc1 (stereo not drawn)
- nuclear beta-catenin stimulation ([1]; at 10 µM): 0.3% (inactive)
- nuclear beta-catenin stimulation ([1]; stimulation, at 2 µM): 1.7%
- insulin secretion stimulation [2]: -2.6% (inactive)
- viability decrease [3]: -2.1% (inactive)
- tube area decrease [4]: 0.9% (inactive)
- GLP1 secretion stimulation [5]: 0.1% (inactive)
- inhibition of viability [6]: -7.8% (inactive)
- viability decrease (inhibition) [7]: 21.6% (inactive)
- viability decrease (inhibition) [8]: 16.6% (inactive)
- inhibition [9]: -4.32% (inactive)
- mean signal [10]: 242 (inactive)
- red/green cell ratio (normalised) [11]: 1 (inactive)
- normalised cell number [11, 20]: 1.11
- normalised cell number [11, 21]: 1.11
- z-score [12, 22]: 0.0693 (inactive) and -0.542 (inactive)
- z-score [12, 23]: -0.22 and -1.3
- remaining NAD [13]: 10 nM (inactive)
- luciferase signal [14]: 24 AU (inactive)
- log fold change Tl+ flux [15]: 0.0419 (inactive)
- log fold change Tl+ flux [16]: -0.0217 (inactive)
- log fold change Tl+ flux [17]: 0.0321 (inactive)

Structure (SMILES): OC(Cn1cncn1)(Cn1cncn1)c1ccc(F)cc1F
- nuclear beta-catenin stimulation ([1]; at 10 µM): 1.7% (inactive)
- nuclear beta-catenin stimulation ([1]; stimulation, at 2 µM): 1.1%
- insulin secretion stimulation [2]: 4.05% (inactive)
- viability decrease [3]: 19.2% (inactive)
- tube area decrease [4]: -10% (inactive)
- GLP1 secretion stimulation [5]: 1% (inactive)
- inhibition of viability [6]: 1.7% (inactive)
- viability decrease (inhibition) [7]: 7.1% (inactive)
- viability decrease (inhibition) [8]: 2.4% (inactive)
- inhibition [9]: 9% (inactive)
- mean signal [10]: 277 (inactive)
- red/green cell ratio (normalised) [11]: 1.28 (inactive)
- normalised cell number [11, 20]: 1.22
- normalised cell number [11, 21]: 1.57
- z-score [12, 22]: -0.408 (inactive) and -0.874 (inactive) and -0.724 (inactive)
- z-score [12, 23]: -0.288 and -0.48 and -0.41
- remaining NAD [13]: 14 nM (inactive)
- luciferase signal [14]: 32 AU (inactive)
- log fold change Tl+ flux [15]: 0.0166 (inactive)
- log fold change Tl+ flux [16]: -0.0268 (inactive)
- log fold change Tl+ flux [17]: -0.000209 (inactive)

Structure (SMILES): CCN(Cc1ccncc1)C(=O)C(CO)c1ccccc1 (stereo not drawn)
- nuclear beta-catenin stimulation ([1]; at 10 µM): 0.5% (inactive)
- nuclear beta-catenin stimulation ([1]; stimulation, at 2 µM): -1.9%
- insulin secretion stimulation [2]: 1.6% (inactive)
- viability decrease [3]: 11.6% (inactive)
- tube area decrease [4]: 7.1% (inactive)
- GLP1 secretion stimulation [5]: 0.1% (inactive)
- inhibition of viability [6]: 14.3% (inactive)
- viability decrease (inhibition) [7]: 12% (inactive)
- viability decrease (inhibition) [8]: 3.8% (inactive)
- inhibition [9]: -16.3% (inactive)
- mean signal [10]: 244 (inactive)
- red/green cell ratio (normalised) [11]: 1.08 (inactive)
- normalised cell number [11, 20]: 1.08
- normalised cell number [11, 21]: 1.16
- z-score [12, 22]: 0.0477 (inactive) and 0.409 (inactive) and -0.211 (inactive)
- z-score [12, 23]: 0.0479 and 0.424 and 0.901
- remaining NAD [13]: 10 nM (inactive)
- luciferase signal [14]: 108 AU (inactive)
- log fold change Tl+ flux [15]: 0.0305 (inactive)
- log fold change Tl+ flux [16]: -0.00694 (inactive)
- log fold change Tl+ flux [17]: -0.0245 (inactive)

Structure (SMILES): CS(=O)(=O)OCCCCOS(C)(=O)=O
- nuclear beta-catenin stimulation ([1]; at 10 µM): 1.2% (inactive)
- nuclear beta-catenin stimulation ([1]; stimulation, at 2 µM): 0.6%
- insulin secretion stimulation [2]: 0.2% (inactive)
- viability decrease [3]: 3.6% (inactive)
- tube area decrease [4]: 32.5% (inactive)
- GLP1 secretion stimulation [5]: -1.7% (inactive)
- inhibition of viability [6]: -1.23% (inactive)
- viability decrease (inhibition) [7]: 31.8% (inactive)
- viability decrease (inhibition) [8]: -11% (inactive)
- inhibition [9]: 1.77% (inactive)
- mean signal [10]: 241 (inactive)
- red/green cell ratio (normalised) [11]: 1.02 (inactive)
- normalised cell number [11, 20]: 1.16
- normalised cell number [11, 21]: 1.19
- fold change ([18]; stronger effect = lower value, cell number ratio, induced over uninduced): 0.955 (inactive) and 0.888 (inactive) and 0.86 (inactive)
- fold change ([18]; measured here: relative caspase fold change +Dox/-Dox): 1.41 and 0.655 and 1.42
- cell count ([18]; measured here: total cells with miR-34 induction, stronger effect = lower value): 9740 and 7120 and 8790
- cell count ([18]; measured here: total cells without miR-34 induction): 10200 and 8020
- z-score [12, 22]: -0.182 (inactive) and -0.283 (inactive)
- z-score [12, 23]: -0.743 and -0.155
- remaining NAD [13]: 10 nM (inactive)
- luciferase signal [14]: 52 AU (inactive)
- inhibition ([19]; BGB IC20 combo, at 0.005 µM): -15.4% and -25.1%
- inhibition ([19]; BGB IC40 combo, at 0.005 µM): -13.7% and -14%
- inhibition ([19]; BGB IC40 combo, at 0.05 µM): -7.43% and 3.18%
- inhibition ([19]; at 0.5 µM): -25.5% (inactive) and -7% (inactive)
- inhibition ([19]; cisplatin combo, at 0.05 µM): -11.3% and 3.18%
- inhibition ([19]; cisplatin combo, at 0.5 µM): -9.08% and -3.26%
- inhibition ([19]; cisplatin combo, at 5 µM): -50.4% and -16.4%
- inhibition ([19]; measured here: 5 uM single agent, at 5 µM): -29.1% and 6.4%
- log fold change Tl+ flux [15]: -0.0118 (inactive)
- log fold change Tl+ flux [16]: 0.0504 (inactive)
- log fold change Tl+ flux [17]: 0.00156 (inactive)

Structure (SMILES): NNCCc1ccccc1
- nuclear beta-catenin stimulation ([1]; at 10 µM): 1.9% (inactive)
- nuclear beta-catenin stimulation ([1]; stimulation, at 2 µM): 0.7%
- insulin secretion stimulation [2]: -0.6% (inactive)
- viability decrease [3]: -32% (inactive)
- tube area decrease [4]: 7.4% (inactive)
- GLP1 secretion stimulation [5]: -0.4% (inactive)
- inhibition of viability [6]: 5.1% (inactive)
- viability decrease (inhibition) [7]: -14.5% (inactive)
- viability decrease (inhibition) [8]: 7.4% (inactive)
- inhibition [9]: 8.47% (inactive)
- mean signal [10]: 213 (inactive)
- red/green cell ratio (normalised) [11]: 0.88 (inactive)
- normalised cell number [11, 20]: 1.03
- normalised cell number [11, 21]: 0.91
- z-score [12, 22]: -0.122 (inactive)
- z-score [12, 23]: -0.108
- remaining NAD [13]: 10 nM (inactive)
- luciferase signal [14]: 44 AU (inactive)
- log fold change Tl+ flux [15]: 0.0104 (inactive)
- log fold change Tl+ flux [16]: -0.0168 (inactive)
- log fold change Tl+ flux [17]: -0.0213 (inactive)

Structure (SMILES): N[C@@H](Cc1cc(I)c(Oc2cc(I)c(O)c(I)c2)c(I)c1)C(=O)O
- nuclear beta-catenin stimulation ([1]; at 10 µM): -0.2% (inactive)
- nuclear beta-catenin stimulation ([1]; stimulation, at 2 µM): -1.8%
- insulin secretion stimulation [2]: 1.4% (inactive)
- viability decrease [3]: 24.1% (inactive)
- tube area decrease [4]: 5.6% (inactive)
- GLP1 secretion stimulation [5]: 0.1% (inactive)
- inhibition of viability [6]: 36.7% (inactive)
- viability decrease (inhibition) [7]: 26% (inactive)
- viability decrease (inhibition) [8]: -2% (inactive)
- inhibition [9]: 12.1% (inactive)
- mean signal [10]: 252 (inactive)
- red/green cell ratio (normalised) [11]: 1.06 (inactive)
- normalised cell number [11, 20]: 0.96
- normalised cell number [11, 21]: 1.02
- z-score [12, 22]: -0.661 (inactive) and -0.549 (inactive)
- z-score [12, 23]: -0.144 and -1.61
- remaining NAD [13]: 10 nM (inactive)
- luciferase signal [14]: 112 AU (inactive)
- log fold change Tl+ flux [15]: -0.00167 (inactive)
- log fold change Tl+ flux [16]: 0.13 (active)
- log fold change Tl+ flux [17]: 0.163 (active)
